The panel holds about 79,000 compounds, 15% with a hit somewhere; the sample as a whole holds those more often. Unmarked numbers belong to inactive results. Active and inactive are the calls of the source. Cut-off read from the data, not from the text of the source: active = growth inhibition above about 70%; inactive = the rest.
Columns and labels:
[1] = NCI Yeast Anticancer Drug Screen. Data for the wt1 strain (AID 149);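 note: 0% = growth of vehicle-treated wt1 cultures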; settings: S. cerevisiae wt1 strain (SPY 50644) growth inhibition, stronger effect = higher value
Method in brief: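 Measured: growth of wt1 yeast under compound versus vehicle treatment, reported as inhibition.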

[2] = NCI Yeast Anticancer Drug Screen. Data for the rad50EPP+ strain (AID 151);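 note: 0% = growth of vehicle-treated control cultures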; settings: S. cerevisiae rad50 mutant strain, stronger effect = higher value
Method in brief: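 Read-out is yeast growth inhibition relative to vehicle; cells used were the rad50EPP+ strain.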

[3] = NCI Yeast Anticancer Drug Screen. Data for the mgt1 strain (AID 153); settings: S. cerevisiae mgt1 mutant growth inhibition, stronger effect = higher value
Method in brief: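 Measured: inhibition of mgt1 yeast growth by compound, normalized to vehicle-treated cultures.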

[4] = NCI Yeast Anticancer Drug Screen. Data for the rad50 strain (AID 155);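 note: 0% = growth of vehicle-only cultures of the same strain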; settings: S. cerevisiae rad50 strain growth inhibition, stronger effect = higher value
Method in brief: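 Growth of the mutant yeast was measured after compound exposure and referenced to vehicle-treated cultures.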

[5] = NCI Yeast Anticancer Drug Screen. Data for the mec2-1 strain (AID 157); settings: S. cerevisiae mec2-1 strain, stronger effect = higher value
Method in brief: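 Using mec2-1 yeast: add compound, measure growth, express inhibition versus vehicle-treated cultures.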

[6] = NCI Yeast Anticancer Drug Screen. Data for the rad14 strain (AID 159);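 note: 0% = growth of vehicle-treated control cultures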; settings: S. cerevisiae rad14 strain growth inhibition, stronger effect = higher value
Method in brief: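 Here, inhibition of yeast growth was measured after compound exposure, using a strain with a genetic defect in DNA damage repair and vehicle-treated cultures as the reference.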

[7] = NCI Yeast Anticancer Drug Screen. Data for the sgs1 mgt1 strain (AID 161);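 note: 0% = growth of cultures given vehicle only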; settings: S. cerevisiae sgs1 mgt1 strain, stronger effect = higher value
Method in brief: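 Compounds are added to genetically altered yeast, and growth is compared with cultures given vehicle alone to give percent inhibition.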

[8] = NCI Yeast Anticancer Drug Screen. Data for the CLN2oe strain (AID 163);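 note: 0% = growth of vehicle-only control cultures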; settings: S. cerevisiae CLN2oe strain, stronger effect = higher value
Method in brief: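 Whole-cell yeast growth assay. A strain engineered for altered cell-cycle control received compound, and inhibition relative to vehicle-treated cultures was recorded.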

[9] = NCI Yeast Anticancer Drug Screen. Data for the cln2 rad14 strain (AID 165);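 note: 0% = growth equal to vehicle treated cultures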; settings: S. cerevisiae cln2 rad14 strain, stronger effect = higher value
Method in brief: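 Yeast strain cln2 rad14, bearing defects in cell cycle control and DNA repair, serves as the test system; values reflect growth inhibition compared with vehicle.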

[10] = NCI Yeast Anticancer Drug Screen. Data for the bub3 strain (AID 167); settings: S. cerevisiae bub3 mutant strain, stronger effect = higher value
Method in brief: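 Whole-cell yeast assay. The mutant strain was incubated with compounds, and growth inhibition was determined by comparison with vehicle-treated cells.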

[11] = NCI Yeast Anticancer Drug Screen. Data for the wt2 strain (AID 169);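 note: 0% = growth of vehicle-treated yeast cultures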; settings: S. cerevisiae wt2 strain growth inhibition, stronger effect = higher value
Method in brief: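 Treated yeast vs. vehicle-treated yeast: growth inhibition determined.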

[12] = NCI Yeast Anticancer Drug Screen. Data for the mlh1 strain (AID 171);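 note: 0% = growth of vehicle-treated control cultures of the same strain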; settings: S. cerevisiae mlh1 strain growth inhibition, stronger effect = higher value
Method in brief: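 A yeast strain with a defined genetic lesion serves as the test organism. Cultures receive compound or vehicle, and growth is measured.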

[13] = NCI Yeast Anticancer Drug Screen. Data for the sgs1 strain (AID 173);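 note: 0% = growth of vehicle-only control cultures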; settings: S. cerevisiae sgs1 mutant, stronger effect = higher value
Method in brief: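 A genetically defined yeast mutant is incubated with the test compound, and its growth is compared to that of the same strain given vehicle.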

[14] = NCI Yeast Anticancer Drug Screen. Data for the mlh1 rad18 strain (AID 175); settings: S. cerevisiae mlh1 rad18 strain growth inhibition, stronger effect = higher value
Method in brief: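 Steps: expose repair-defective yeast to compound; measure growth; express inhibition against vehicle-treated controls.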

[15] = NCI Yeast Anticancer Drug Screen. Data for the rad18 strain (AID 177); settings: S. cerevisiae rad18 mutant growth inhibition, stronger effect = higher value
Method in brief: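 Measured value is growth inhibition of a yeast strain bearing a DNA repair alteration, referenced to vehicle-treated cells.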

[16] = at 5.0 µM (retest, dose inferred, filed as 0.5)
[17] = at 50.0 µM (retest, dose inferred, filed as 5.0)

SMILES: Cc1cccc[c]1[Sn]([Cl])([S]/C(C#N)=N/N=C/c1ccc(N(C)C)cc1)[c]1ccccc1C
- growth inhibition ([1]; at 1.2 µM): -4%
- growth inhibition ([1]; at 3.7 µM): -3%
- growth inhibition ([1]; at 11.0 µM): -8%
- growth inhibition ([1]; at 33.0 µM): 35%
- growth inhibition ([1]; at 100.0 µM): 48%
- growth inhibition ([2]; at 1.2 µM): 0%
- growth inhibition ([2]; at 3.7 µM): -1%
- growth inhibition ([2]; at 11.0 µM): 0%
- growth inhibition ([2]; at 33.0 µM): 12%
- growth inhibition ([2]; at 100.0 µM): 13%
- growth inhibition ([3]; at 1.2 µM): -3%
- growth inhibition ([3]; at 3.7 µM): -6%
- growth inhibition ([3]; at 11.0 µM): -8%
- growth inhibition ([3]; at 33.0 µM): 37%
- growth inhibition ([3]; at 100.0 µM): 91% (active)
- growth inhibition ([4]; at 1.2 µM): -3%
- growth inhibition ([4]; at 3.7 µM): -1%
- growth inhibition [4, 16]: 40%
- growth inhibition ([4]; at 11.0 µM): 12%
- growth inhibition ([4]; at 33.0 µM): 67%
- growth inhibition [4, 17]: 89% (active)
- growth inhibition ([4]; at 50.0 µM): 97.4% (active)
- growth inhibition ([4]; at 100.0 µM): 94% (active)
- growth inhibition ([5]; at 1.2 µM): 2%
- growth inhibition ([5]; at 3.7 µM): -1%
- growth inhibition [5, 16]: 9%
- growth inhibition ([5]; at 11.0 µM): 8%
- growth inhibition ([5]; at 33.0 µM): 51%
- growth inhibition [5, 17]: 90% (active)
- growth inhibition ([5]; at 50.0 µM): 98.2% (active)
- growth inhibition ([5]; at 100.0 µM): 93% (active)
- growth inhibition ([6]; at 1.2 µM): -1%
- growth inhibition ([6]; at 3.7 µM): 3%
- growth inhibition ([6]; at 11.0 µM): 11%
- growth inhibition ([6]; at 33.0 µM): 58%
- growth inhibition ([6]; at 100.0 µM): 93% (active)
- growth inhibition [7, 16]: 37%
- growth inhibition [7, 17]: 92% (active)
- growth inhibition ([7]; at 50.0 µM): 98.3% (active)
- growth inhibition ([8]; at 1.2 µM): 0%
- growth inhibition ([8]; at 3.7 µM): 0%
- growth inhibition ([8]; at 11.0 µM): 2%
- growth inhibition ([8]; at 33.0 µM): 53%
- growth inhibition ([8]; at 100.0 µM): 94% (active)
- growth inhibition [9, 16]: 25%
- growth inhibition [9, 17]: 89% (active)
- growth inhibition ([9]; at 50.0 µM): 97.1% (active)
- growth inhibition ([10]; at 1.2 µM): -8%
- growth inhibition ([10]; at 3.7 µM): -6%
- growth inhibition [10, 16]: 34%
- growth inhibition ([10]; at 11.0 µM): 0%
- growth inhibition ([10]; at 33.0 µM): 46%
- growth inhibition [10, 17]: 92% (active)
- growth inhibition ([10]; at 50.0 µM): 97.2% (active)
- growth inhibition ([10]; at 100.0 µM): 89% (active)
- growth inhibition ([11]; at 1.2 µM): -1%
- growth inhibition ([11]; at 3.7 µM): -2%
- growth inhibition ([11]; at 11.0 µM): -6%
- growth inhibition ([11]; at 33.0 µM): 32%
- growth inhibition ([11]; at 100.0 µM): 89% (active)
- growth inhibition ([12]; at 1.2 µM): 3%
- growth inhibition ([12]; at 3.7 µM): -5%
- growth inhibition ([12]; at 11.0 µM): -4%
- growth inhibition ([12]; at 33.0 µM): 35%
- growth inhibition ([12]; at 100.0 µM): 90% (active)
- growth inhibition ([13]; at 1.2 µM): -1%
- growth inhibition ([13]; at 3.7 µM): -3%
- growth inhibition ([13]; at 11.0 µM): -1%
- growth inhibition ([13]; at 33.0 µM): 66%
- growth inhibition ([13]; at 100.0 µM): 94% (active)
- growth inhibition [14, 16]: 47%
- growth inhibition [14, 17]: 86% (active)
- growth inhibition ([14]; at 50.0 µM): 98.4% (active)
- growth inhibition ([15]; at 1.2 µM): 0%
- growth inhibition ([15]; at 3.7 µM): -2%
- growth inhibition ([15]; at 11.0 µM): 10%
- growth inhibition ([15]; at 33.0 µM): 61%
- growth inhibition ([15]; at 100.0 µM): 92% (active)

— PubChem BioAssay (NCI)
